Inconclusive results are not listed. Where a call stands in place of a potency, no number is given. Activity calls are given as the source filed them. Calls come from the whole dose curve; as a rule, active = well fitted activation curve with a large enough effect; inconclusive = small, poorly fitted or top-dose-only effect; inactive = no such curve, though single readings can be large or run the other way.

A short description of this test: Activators of T cell receptors: Hit Validation.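 Note: cytokine measured is secreted IL-2.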 A digest of the protocol:
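Readout is IL-2 secretion by HTRF, measured after 48 hr in which primary human leukocytes received compound together with a-CD3 beads as the only TCR stimulus.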

On to `CC1(NC(=O)CCNC(=O)c2ccc(C(C)(C)C)cc2)CCS(=O)(=O)C1` (stereo not drawn), for which the Potency result was “inactive”.

Consider `N#Cc1ccc(CN2CCN(C(=O)c3ccc(S(=O)(=O)NCc4ccco4)cc3)CC2)cc1`, for which the Potency entry is “inactive”.

In the case of `CC(=O)Nc1nnc(S(N)(=O)=O)s1`, the Potency entry is “inactive”.

Take `Oc1ccc(/C=N\Nc2nncc(-c3ccccc3)n2)cc1`: the Potency result is “inactive”.

As to `Cc1ccc(NC(=S)c2ccc(N(C)C)cc2)cc1`, the Potency entry is “inactive”.

Turning to `COc1ccccc1C(=O)NCCC(=O)N1CCN(S(=O)(=O)c2cccc(Cl)c2)CC1`, the Potency result is “inactive”.

Turning to `CCC(=O)N1CCN(c2ccc(NC(=O)c3ccc([N+](=O)[O-])o3)cc2)CC1`, the Potency entry is “inactive”.

On to `O=C(O)c1ccc(NC(=O)C(c2ccccc2)c2ccccc2)cc1`, for which the Potency result is “inactive”.

As for `COc1ccc(S(=O)(=O)N2CCN(C(=O)CCc3c[nH]c4ccccc34)CC2)cc1`, the Potency result is “inactive”.

As to `O=C(COC(=O)C1CCN(c2ccc(C(F)(F)F)cn2)CC1)NCc1ccccc1`, the Potency result was “inactive”.

Take `COc1cc(OC)cc(C(=O)Nc2ccc(S(=O)(=O)N3CCOCC3)cc2)c1`: the Potency entry was “inactive”.

As to `CC(C)c1nnc(SCC(=O)N2CCOCC2)n1C`, the Potency result is “inactive”.

In the case of `O=C(COc1ncnc2c(Cl)cc(Cl)cc12)Nc1cc([N+](=O)[O-])ccc1Cl`, the Potency entry is “inactive”.

The values are drawn from PubChem BioAssay AID624298 (National Center for Advancing Translational Sciences (NCATS), 2012).
